Laboratory results from ChEMBL document CHEMBL3988442, “University of Dundee, Small-Polar-MMV Screening Library” (2021).
For some of these results: Results with a measured potency or affinity are listed apart.

Key:
Parameters in all cases: scale not given: direction of the effect not stated beside the values
[1] = target: Protein translocase subunit SecA (Escherichia coli (strain K12)) (UniProt P10408); assay: Assay to Identify E. coli SecA ATPase Inhibitors; format: functional; conditions: 30 µM
[2] = target: T1, Ubiquitin-activating enzyme e1, putative (Leishmania donovani (strain BPK282A1)) (UniProt E9BSI1); assay: Leishmania donovani Ubiquitin Activating Enzyme (LdE1); format: functional; conditions: 30 µM
T1 sequence (whole entry): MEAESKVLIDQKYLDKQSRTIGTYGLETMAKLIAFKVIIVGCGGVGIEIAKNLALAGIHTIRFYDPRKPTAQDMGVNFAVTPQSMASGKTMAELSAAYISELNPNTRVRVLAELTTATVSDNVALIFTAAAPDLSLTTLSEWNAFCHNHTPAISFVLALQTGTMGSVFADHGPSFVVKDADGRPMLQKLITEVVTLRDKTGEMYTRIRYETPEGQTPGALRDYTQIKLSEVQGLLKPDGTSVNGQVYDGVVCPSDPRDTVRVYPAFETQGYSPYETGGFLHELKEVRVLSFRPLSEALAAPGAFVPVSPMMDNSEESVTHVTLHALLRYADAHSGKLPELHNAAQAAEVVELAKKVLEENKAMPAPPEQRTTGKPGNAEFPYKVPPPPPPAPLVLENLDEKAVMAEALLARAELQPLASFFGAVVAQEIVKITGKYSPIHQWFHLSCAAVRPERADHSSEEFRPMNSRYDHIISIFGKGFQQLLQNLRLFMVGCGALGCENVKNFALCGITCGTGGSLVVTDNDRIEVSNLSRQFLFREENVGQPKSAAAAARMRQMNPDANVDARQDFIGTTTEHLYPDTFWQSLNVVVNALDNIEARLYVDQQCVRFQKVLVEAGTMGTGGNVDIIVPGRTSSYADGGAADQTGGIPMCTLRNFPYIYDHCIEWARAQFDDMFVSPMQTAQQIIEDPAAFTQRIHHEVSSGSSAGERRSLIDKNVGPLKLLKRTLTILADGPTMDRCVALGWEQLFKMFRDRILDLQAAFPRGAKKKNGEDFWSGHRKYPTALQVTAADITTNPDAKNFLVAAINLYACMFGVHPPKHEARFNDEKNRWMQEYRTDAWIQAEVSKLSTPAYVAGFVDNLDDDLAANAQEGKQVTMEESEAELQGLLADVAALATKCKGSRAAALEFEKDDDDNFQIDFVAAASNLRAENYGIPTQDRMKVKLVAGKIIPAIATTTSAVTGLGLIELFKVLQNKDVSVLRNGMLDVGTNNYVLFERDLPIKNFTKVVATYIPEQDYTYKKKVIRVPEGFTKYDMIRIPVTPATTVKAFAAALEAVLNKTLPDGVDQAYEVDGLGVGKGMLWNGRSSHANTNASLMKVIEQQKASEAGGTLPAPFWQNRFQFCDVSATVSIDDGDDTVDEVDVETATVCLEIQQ

[3] = target: AMP-activated protein kinase, AMPK (Homo sapiens) (UniProt P54646+O43741+P54619+Q9UGJ0+Q9Y478+Q13131+Q9UGI9); assay: AMP-dependent Kinase enzyme assay. An in vitro enzyme assay that detects ADP turnover that is directly proportional to AMPK activity. This uses naive AMPK that is activated during the assay with MK-8722; format: functional; conditions: 30 µM
[4] = target: Sialic acid-binding Ig-like lectin 9 (Homo sapiens) (UniProt Q9Y336); assay: Hs-Siglec9 ALPHAscreen SOP 20170721; conditions: 10 µM
Trypanosoma cruzi = assay: Trypanosoma cruzi phosphomannomutase and mannose-1-phosphate guanylyltransferase assay; format: functional; conditions: 10 µM
[5] = target: T2, Arginase-2, mitochondrial (Homo sapiens) (UniProt P78540); assay: in vitro enzyme assay to detect the production of urea directly proportional to the activity of Arginase II; format: functional; conditions: 33.3 µM; note: in the data most compounds retested in dose-response had high values
T2 sequence (whole entry): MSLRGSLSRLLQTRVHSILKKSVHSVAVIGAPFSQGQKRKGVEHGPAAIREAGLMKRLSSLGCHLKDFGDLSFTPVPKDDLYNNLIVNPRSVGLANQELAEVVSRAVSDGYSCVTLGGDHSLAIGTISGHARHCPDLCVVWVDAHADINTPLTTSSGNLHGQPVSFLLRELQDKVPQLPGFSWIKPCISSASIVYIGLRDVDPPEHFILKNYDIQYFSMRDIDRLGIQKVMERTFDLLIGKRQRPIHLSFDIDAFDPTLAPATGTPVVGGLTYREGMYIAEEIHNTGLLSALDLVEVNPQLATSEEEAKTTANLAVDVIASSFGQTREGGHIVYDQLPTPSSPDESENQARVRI

[6] = target: T3, Proteasome subunit beta (Trypanosoma cruzi) (UniProt O96673); assay: Trypanosoma cruzi proteasome chymotrypsin-like activity (TcProtChymo) assay.; note: in the data most compounds retested in dose-response had high values; format: functional; conditions: 9.37 µM
T3 sequence (whole entry): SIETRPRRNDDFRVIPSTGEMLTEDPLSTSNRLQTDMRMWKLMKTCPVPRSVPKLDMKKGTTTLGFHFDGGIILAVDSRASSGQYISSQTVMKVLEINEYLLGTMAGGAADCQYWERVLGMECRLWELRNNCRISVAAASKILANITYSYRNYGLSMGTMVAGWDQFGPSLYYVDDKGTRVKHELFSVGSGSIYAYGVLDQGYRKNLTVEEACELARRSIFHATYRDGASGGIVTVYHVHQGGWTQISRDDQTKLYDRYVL

Homo sapiens = species: Homo sapiens; assay: To identify inhibition of the IFN signalling (Jak-Stat) pathway via expression of an eGFP reporter gene under the control of an IFN-stimulated response element (ISRE) containing MxA promoter.; format: functional; conditions: 30 µM
[7] = target: T4, Tyrosyl-tRNA synthetase, putative (Trypanosoma cruzi (strain CL Brener)) (UniProt Q4DSP6); assay: Trypanosoma cruzi tyrosyl tRNA synthetase (TcYRS) _High Tyrosine SOP; format: functional; conditions: 30 µM; note: in the data most compounds retested in dose-response had high values
T4 sequence (whole entry): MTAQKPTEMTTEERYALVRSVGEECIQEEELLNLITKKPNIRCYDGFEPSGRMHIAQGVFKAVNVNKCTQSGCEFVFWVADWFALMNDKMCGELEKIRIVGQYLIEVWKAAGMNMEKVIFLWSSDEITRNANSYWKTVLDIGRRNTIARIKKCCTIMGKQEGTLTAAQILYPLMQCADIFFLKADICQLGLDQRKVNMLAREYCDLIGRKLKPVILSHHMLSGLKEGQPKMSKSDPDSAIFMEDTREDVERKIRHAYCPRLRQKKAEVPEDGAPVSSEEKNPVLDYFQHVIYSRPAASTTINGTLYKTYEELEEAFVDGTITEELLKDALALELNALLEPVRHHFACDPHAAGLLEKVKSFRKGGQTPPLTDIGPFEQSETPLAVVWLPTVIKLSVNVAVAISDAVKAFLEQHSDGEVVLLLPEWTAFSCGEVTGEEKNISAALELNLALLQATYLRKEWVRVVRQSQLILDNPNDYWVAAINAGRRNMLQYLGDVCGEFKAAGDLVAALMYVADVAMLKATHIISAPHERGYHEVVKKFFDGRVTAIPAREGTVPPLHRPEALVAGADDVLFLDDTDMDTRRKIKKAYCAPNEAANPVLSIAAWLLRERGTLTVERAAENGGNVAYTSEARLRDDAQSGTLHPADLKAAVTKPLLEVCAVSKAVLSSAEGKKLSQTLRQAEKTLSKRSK

[8] = target: T4, Tyrosyl-tRNA synthetase, putative (Trypanosoma cruzi (strain CL Brener)); assay: Trypanosoma cruzi tyrosyl tRNA synthetase (TcYRS) SOP; format: functional; conditions: 30 µM
[9] = target: Chromo domain-containing protein 1 (Saccharomyces cerevisiae (strain ATCC 204508 / S288c) (Baker's yeast)) (UniProt P32657); assay: ScCHD-1 Enzyme Inhibition Assay; format: functional; conditions: 30 µM; note: in the data most compounds retested in dose-response had high values
Chain of Chromo domain-containing protein 1 (Saccharomyces cerevisiae (strain ATCC 204508 / S288c) (Baker's yeast)) (P32657 whole entry, the tested form may be a part): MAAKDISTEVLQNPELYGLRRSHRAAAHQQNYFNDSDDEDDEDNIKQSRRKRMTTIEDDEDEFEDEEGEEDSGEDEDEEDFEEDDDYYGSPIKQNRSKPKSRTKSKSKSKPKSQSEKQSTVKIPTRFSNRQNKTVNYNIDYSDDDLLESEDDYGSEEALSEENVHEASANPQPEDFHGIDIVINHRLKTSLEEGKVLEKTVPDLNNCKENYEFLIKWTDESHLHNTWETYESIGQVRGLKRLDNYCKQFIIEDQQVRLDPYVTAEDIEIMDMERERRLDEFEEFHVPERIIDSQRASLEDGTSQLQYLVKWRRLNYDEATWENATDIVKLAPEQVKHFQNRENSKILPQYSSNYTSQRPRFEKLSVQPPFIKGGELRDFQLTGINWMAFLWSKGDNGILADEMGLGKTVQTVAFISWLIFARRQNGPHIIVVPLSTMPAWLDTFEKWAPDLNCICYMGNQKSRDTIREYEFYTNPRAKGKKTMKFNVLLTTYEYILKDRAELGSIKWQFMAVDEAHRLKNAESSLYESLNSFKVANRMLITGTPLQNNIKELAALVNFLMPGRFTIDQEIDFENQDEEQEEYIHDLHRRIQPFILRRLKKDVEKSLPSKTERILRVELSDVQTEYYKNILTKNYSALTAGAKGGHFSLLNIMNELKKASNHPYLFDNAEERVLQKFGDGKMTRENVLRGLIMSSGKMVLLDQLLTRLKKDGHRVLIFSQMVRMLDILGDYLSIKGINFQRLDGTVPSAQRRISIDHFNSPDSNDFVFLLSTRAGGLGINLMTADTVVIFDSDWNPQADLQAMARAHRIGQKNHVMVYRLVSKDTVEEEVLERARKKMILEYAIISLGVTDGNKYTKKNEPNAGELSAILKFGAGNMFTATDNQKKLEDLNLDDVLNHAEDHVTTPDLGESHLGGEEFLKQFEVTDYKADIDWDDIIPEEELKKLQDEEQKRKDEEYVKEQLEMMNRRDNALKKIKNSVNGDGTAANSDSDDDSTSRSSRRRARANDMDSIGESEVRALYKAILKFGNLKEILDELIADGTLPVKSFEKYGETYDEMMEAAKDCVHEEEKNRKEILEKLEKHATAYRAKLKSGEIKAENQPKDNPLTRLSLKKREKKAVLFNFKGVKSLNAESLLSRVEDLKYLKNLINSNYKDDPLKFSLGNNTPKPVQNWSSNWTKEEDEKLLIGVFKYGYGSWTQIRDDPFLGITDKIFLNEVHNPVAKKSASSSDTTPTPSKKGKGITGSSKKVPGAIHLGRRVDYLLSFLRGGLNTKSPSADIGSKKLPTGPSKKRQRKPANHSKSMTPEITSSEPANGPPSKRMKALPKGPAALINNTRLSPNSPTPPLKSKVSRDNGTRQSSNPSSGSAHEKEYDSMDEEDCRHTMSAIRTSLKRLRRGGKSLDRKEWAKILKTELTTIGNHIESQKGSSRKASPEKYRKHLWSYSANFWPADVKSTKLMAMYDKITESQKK

Chain of Protein translocase subunit SecA (Escherichia coli (strain K12)) (P10408 whole entry): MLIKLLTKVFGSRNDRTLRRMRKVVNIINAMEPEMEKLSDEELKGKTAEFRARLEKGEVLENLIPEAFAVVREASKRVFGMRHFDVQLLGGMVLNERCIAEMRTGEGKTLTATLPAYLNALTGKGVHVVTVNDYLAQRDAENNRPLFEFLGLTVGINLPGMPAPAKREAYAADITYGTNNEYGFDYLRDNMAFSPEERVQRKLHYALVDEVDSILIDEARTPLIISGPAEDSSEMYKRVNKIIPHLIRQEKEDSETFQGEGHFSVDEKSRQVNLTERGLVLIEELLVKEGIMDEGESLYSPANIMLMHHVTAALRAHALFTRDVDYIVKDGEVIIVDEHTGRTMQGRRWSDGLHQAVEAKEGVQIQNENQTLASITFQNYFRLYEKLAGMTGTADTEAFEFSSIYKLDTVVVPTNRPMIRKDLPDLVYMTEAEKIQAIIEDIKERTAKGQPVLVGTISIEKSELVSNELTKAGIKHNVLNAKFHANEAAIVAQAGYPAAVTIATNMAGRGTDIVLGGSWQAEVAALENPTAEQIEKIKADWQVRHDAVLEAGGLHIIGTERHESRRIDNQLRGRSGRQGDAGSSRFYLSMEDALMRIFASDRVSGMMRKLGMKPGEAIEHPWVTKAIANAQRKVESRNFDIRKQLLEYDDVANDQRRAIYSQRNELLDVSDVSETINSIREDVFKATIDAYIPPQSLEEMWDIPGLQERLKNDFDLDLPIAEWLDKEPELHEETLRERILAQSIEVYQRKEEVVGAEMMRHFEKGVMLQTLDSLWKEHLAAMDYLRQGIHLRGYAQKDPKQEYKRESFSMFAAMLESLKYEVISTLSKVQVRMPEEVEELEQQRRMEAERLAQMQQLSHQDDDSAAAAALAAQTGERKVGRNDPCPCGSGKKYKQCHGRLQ
Chain of Sialic acid-binding Ig-like lectin 9 (Homo sapiens) (Q9Y336 whole entry): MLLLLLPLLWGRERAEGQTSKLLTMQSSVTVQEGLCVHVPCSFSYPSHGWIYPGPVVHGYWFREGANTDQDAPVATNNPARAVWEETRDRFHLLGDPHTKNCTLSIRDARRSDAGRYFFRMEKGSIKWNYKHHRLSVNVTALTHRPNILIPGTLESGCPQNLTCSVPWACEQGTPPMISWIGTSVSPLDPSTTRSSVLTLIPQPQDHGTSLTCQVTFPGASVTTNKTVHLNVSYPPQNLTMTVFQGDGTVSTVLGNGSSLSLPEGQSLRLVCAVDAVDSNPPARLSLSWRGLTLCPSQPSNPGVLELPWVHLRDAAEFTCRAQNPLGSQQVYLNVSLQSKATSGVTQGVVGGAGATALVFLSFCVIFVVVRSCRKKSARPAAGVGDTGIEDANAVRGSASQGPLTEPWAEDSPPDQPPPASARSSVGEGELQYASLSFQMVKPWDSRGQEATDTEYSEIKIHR

Row | SMILES | Percent Effect [1] | Percent Effect [2] | Percent Effect [3] | Percent Effect [4] | Percent Effect (Trypanosoma cruzi) | Percent Effect [5] | Percent Effect [6] | Percent Effect (Homo sapiens) | Percent Effect [7] | Percent Effect [8] | Percent Effect [9]
1 | CCOCCC(=O)N1CCCC(c2ncc[nH]2)C1 (stereo not given) | -3.07% | 2.74% | -7.86% | -2.18% | -5.29% | 6.36% | 4.97% | 11.3% | 2.15% | 7.5% | -0.879%
2 | COCc1cnc2n1CCN(C(=O)C1=CCCCC1)C2C (stereo not given) | 2.94% | 17.3% | -3.72% | -2.8% | -1.77% | -16.7% | 15.5% | 33% | 3.17% | 12.8% | -8.38%
3 | CCc1nc(C(=O)N2CCN(C)CC2C)nn1-c1ccccc1Cl (stereo not given) | -3.02% | 15.8% | 15.7% | -9.77% | -7.19% | 0.36% | 8.04% | 12.9% | 5.42% | 11.1% | -9.77%
4 | O=C(c1cnccn1)N1CCc2onc(CN3CCOCC3)c2C1 | -1.8% | 0% | 11.9% | -11% | -6.75% | 2.87% | 11.8% | 13.9% | 1.08% | 2.56% | -5.16%
5 | Cc1cccc(N2CCC(NC(=O)CCCc3cccs3)CC2)n1 | -3.35% | 11% | 0.158% | 5.32% | 5.49% | 6.82% | 9.94% | 4.54% | 5.38% | 12.5% | 2.88%
6 | CC(C)CN1CCCn2nc(CNC(=O)CCCc3cn[nH]c3)cc2C1 | -4.55% | 2.67% | 1.75% | 9.18% | 6.91% | -0.521% | 10.8% | 0.658% | 6.01% | 11.1% | -7.73%
7 | COCc1ccccc1CNc1cc(N2CCCC2CO)ncn1 (stereo not given) | -4.86% | 18.2% | -4.12% | 3.3% | -2.43% | 1.07% | 11.7% | 7.92% | 5.83% | 19.5% | -6.07%
8 | Cc1cc(C)c(CNC(=O)NCC2CCCO2)c(=O)[nH]1 (stereo not given) | -9.94% | 2.63% | 3.27% | 0.242% | -5.64% | -2.3% | -2.17% | 19.5% | -3.43% | -2.44% | 2.35%
9 | CC(C)NC(=O)N1CCC(n2ccc(C(F)(F)F)n2)CC1 | -6.7% | 5.48% | -3.52% | -4.66% | -2.74% | -0.909% | 5.32% | -13.8% | 0% | 7.5% | -2.82%
10 | O=C(O)C1(Cc2ccccc2Cl)CCN(c2ncccc2F)CC1 | -0.132% | 5.41% | -2.78% | 5.67% | 1.54% | 1.91% | 19.5% | 7.74% | 6.88% | 2.44% | -3.4%
11 | O=c1cc2c(nn1CN1CCN(c3cccc(Cl)c3)CC1)CCC2 | -3.06% | 6.67% | 0.948% | 5.21% | 0.589% | -6.87% | 19% | 4.05% | 6.35% | 12.8% | -2.65%
12 | CCn1c(C)cc(C(=O)N2CCCC(c3nc(C)no3)C2)c1C (stereo not given) | -3.15% | 15.6% | 3.61% | -3.42% | 2.06% | 1.47% | 17.5% | 14.4% | 8.57% | 9.41% | -22.5%
13 | CCc1nc(CN2CCCN(c3nccs3)CC2)no1 | -2.88% | 15.6% | -3.3% | -7.59% | -3.93% | 1.78% | 12.5% | 26.3% | 3.88% | 9.76% | -8.02%
14 | CC(C)c1nnc2n1CCN(CCCS(=O)(=O)c1ccccc1)C2 | -2.39% | 7.79% | 4.29% | 7.26% | 6.18% | -4.27% | 7.94% | 0.936% | 1.94% | 14.6% | -8.88%
15 | CN(C)C[C@H]1OC[C@@H]2CCN(C(=O)c3ccco3)C[C@@H]21 | -8.17% | -2.7% | -0.601% | -7.74% | -3.23% | 0.248% | -0.0858% | 11.6% | 1.07% | 3.7% | 0.795%
16 | O=C(NS(=O)(=O)c1cc(Cl)sc1Cl)c1cccc2c1OCCO2 | -8.74% | -11% | 3.09% | -2.91% | -6.07% | -1.36% | 13.5% | 24.9% | -22.6% | -42.5% | -4.53%
17 | CN(c1ccc(F)c(F)c1)S(=O)(=O)c1cc(C(=O)O)cs1 | -0.362% | -5.41% | -0.676% | 1.81% | -6.32% | -1.6% | -5.95% | 10.4% | -0.493% | -1.24% | -2.7%
18 | Cn1cnnc1C1CCN(C(=O)CCCOc2ccccc2F)CC1 | -5.06% | 10.4% | -2% | 4.13% | -7.87% | 4.98% | 2.53% | 14.2% | 3.88% | 7.32% | -2.08%
19 | Cc1cc(C)n(CC2CCCN2C(=O)c2cccc3[nH]ncc23)n1 (stereo not given) | -2.49% | -10.8% | -1.43% | 12.1% | 7.89% | -2.77% | -4.49% | 7.84% | 5.94% | 15.8% | -3.25%
20 | O=C(COc1cccc2c1CCC2=O)NCCOc1ccccc1 | -0.203% | 2.63% | -0.945% | -8.98% | -6.33% | 3.55% | 9.68% | 40.1% | -1.06% | 0% | -2.69%
